Laboratory results published in PubChem BioAssay.
Calls of active or inactive are those of the source. Unless noted, the rule behind the calls is not given here.

Experiments:
[1] = compounds binding Alexa647 anti-His antibody – biochemical, small-molecule microarray, 635 nm fluorescence, artefact control for SMM control protein annotation, primary screen (AID 1128); conditions: higher = more signal;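 note: score merges feature fluorescence with signal-to-noise for each printed compound spot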
[2] = system: Human papillomavirus type 1a E7 protein (residues 1-88); experiment: HPV1a E7 small-molecule binders, primary screen, biochemical, small-molecule microarray, residues 1-88, 635 nm (AID 1129); conditions: small-molecule microarray binding, fluorescence 635 nm; higher = more signal
[3] = molecular target: Focal adhesion kinase 1 (Homo sapiens) (UniProt Q05397); experiment: PTK2 protein binding on printed compound slides – biochemical, small-molecule microarray, 635/667 nm fluorescence, BSA, DTT, primary screen (AID 1130); conditions: 635 nm fluorescence, higher = more signal;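 note: composite of spot emission at 667 nm and signal to noise over triplicate slides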
Focal adhesion kinase 1 (Homo sapiens), sequence (Q05397 whole entry, looked up): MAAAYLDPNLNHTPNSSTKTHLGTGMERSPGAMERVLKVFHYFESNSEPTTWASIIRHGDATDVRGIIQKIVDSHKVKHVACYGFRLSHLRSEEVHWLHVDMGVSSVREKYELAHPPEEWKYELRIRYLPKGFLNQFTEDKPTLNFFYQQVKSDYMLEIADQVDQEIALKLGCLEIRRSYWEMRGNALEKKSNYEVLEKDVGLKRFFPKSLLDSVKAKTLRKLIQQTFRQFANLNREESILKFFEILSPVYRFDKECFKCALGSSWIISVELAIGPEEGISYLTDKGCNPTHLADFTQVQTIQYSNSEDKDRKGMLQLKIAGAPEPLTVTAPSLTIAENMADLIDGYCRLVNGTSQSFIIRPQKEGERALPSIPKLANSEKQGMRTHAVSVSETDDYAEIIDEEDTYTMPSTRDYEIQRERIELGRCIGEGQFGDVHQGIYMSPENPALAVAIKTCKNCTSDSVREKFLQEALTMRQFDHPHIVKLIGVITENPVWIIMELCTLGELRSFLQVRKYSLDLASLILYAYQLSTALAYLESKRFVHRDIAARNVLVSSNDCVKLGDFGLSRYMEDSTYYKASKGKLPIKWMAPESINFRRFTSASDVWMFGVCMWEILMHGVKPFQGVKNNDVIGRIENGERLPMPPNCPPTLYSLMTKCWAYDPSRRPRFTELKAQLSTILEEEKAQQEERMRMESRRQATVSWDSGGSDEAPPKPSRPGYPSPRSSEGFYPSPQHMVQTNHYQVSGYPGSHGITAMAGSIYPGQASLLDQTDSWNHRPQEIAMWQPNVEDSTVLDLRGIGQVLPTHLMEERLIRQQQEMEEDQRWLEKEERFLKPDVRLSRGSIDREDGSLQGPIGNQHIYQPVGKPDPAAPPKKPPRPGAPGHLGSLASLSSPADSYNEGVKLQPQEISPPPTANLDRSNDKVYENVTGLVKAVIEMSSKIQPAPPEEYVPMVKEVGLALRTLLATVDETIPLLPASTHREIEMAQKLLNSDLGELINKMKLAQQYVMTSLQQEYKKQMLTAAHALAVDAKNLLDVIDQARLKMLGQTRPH

[4] = system: Fibrinogen (Alexa647-labelled); experiment: Alexa647-fibrinogen binding to printed small molecules – biochemical, small-molecule microarray, 635/667 nm fluorescence, artefact control for SMM control-protein annotation, profiling panel (AID 1131); conditions: fibrinogen-A647 binding fluorescence, higher = more signal;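 note: z-score merges 667 nm fluorescence with per-spot signal-to-noise over triplicate slides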
[5] = molecular target: Follistatin (Homo sapiens) (UniProt P19883); experiment: FST protein binding to printed compounds – biochemical, small-molecule microarray, 635/667 nm fluorescence, primary screen (AID 1132); conditions: 635 nm fluorescence, higher = more signal
Follistatin (Homo sapiens), sequence (P19883 whole entry, looked up): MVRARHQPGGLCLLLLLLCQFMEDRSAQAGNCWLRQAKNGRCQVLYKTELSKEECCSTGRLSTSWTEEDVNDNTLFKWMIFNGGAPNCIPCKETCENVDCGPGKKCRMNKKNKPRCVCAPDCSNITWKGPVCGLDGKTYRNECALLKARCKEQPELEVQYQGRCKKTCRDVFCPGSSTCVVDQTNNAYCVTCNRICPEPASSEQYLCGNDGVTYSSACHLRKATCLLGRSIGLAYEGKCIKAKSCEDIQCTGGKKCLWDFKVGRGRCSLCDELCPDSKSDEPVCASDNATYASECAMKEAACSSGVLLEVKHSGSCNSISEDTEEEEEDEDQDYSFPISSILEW

[6] = molecular target: Fibroblast growth factor 2 (Homo sapiens) (UniProt P09038); experiment: basic fibroblast growth factor binding to printed compounds – biochemical, small-molecule microarray, 635/667 nm fluorescence, primary screen (AID 1133); conditions: FGF2, fluorescence 635/667, higher = more signal
Fibroblast growth factor 2 (Homo sapiens), sequence (P09038 whole entry, looked up): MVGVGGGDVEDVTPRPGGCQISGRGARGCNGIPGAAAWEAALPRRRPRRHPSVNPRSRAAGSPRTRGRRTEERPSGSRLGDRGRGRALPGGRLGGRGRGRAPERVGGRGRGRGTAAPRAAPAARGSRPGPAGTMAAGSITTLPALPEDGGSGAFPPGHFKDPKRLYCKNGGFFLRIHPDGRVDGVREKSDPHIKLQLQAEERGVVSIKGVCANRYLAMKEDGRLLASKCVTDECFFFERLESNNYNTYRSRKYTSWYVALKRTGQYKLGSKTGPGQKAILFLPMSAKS

[7] = JC-1 mitochondrial potential readout, lung cancer cells – cell-based, A549, JC-1 fluorescence, basal, 24 h, 100 nL, profiling panel (AID 1138); conditions: higher = more signal;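 note: A549 lung adenocarcinoma cells under basal conditions with no added stimulus; test concentration not given here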
Lefty1 = Lefty1 protein binding to printed compounds – biochemical, small-molecule microarray, 635/667 nm fluorescence, primary screen (AID 1139); conditions: fluorescence 635/667, higher = more signal
[8] = system: wheat germ agglutinin (Triticum aestivum), Alexa647-labelled; experiment: Alexa647-WGA lectin binding to printed small molecules – biochemical, small-molecule microarray, 635/667 nm fluorescence, artefact control for SMM control-protein annotation, profiling panel (AID 1140); conditions: WGA-A647 binding, 635 nm fluorescence, higher = more signal;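 note: score merges 667 nm feature emission with signal to noise over triplicate slides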
[9] = molecular target: Luciferin 4-monooxygenase (Photinus pyralis) (UniProt P08659); experiment: inhibition of purified Photinus pyralis luciferase – biochemical, luminescence, purified enzyme, 2006 set, primary screen (AID 1141); conditions: purified firefly luciferase, SteadyGlo luminescence, 30 min; higher = more signal, called active from +8 up or from −8 down;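 note: cell-free assay with purified firefly luciferase at 100 ng per well in PBS; test concentration not given here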
Luciferin 4-monooxygenase (Photinus pyralis), sequence (P08659 whole entry, looked up): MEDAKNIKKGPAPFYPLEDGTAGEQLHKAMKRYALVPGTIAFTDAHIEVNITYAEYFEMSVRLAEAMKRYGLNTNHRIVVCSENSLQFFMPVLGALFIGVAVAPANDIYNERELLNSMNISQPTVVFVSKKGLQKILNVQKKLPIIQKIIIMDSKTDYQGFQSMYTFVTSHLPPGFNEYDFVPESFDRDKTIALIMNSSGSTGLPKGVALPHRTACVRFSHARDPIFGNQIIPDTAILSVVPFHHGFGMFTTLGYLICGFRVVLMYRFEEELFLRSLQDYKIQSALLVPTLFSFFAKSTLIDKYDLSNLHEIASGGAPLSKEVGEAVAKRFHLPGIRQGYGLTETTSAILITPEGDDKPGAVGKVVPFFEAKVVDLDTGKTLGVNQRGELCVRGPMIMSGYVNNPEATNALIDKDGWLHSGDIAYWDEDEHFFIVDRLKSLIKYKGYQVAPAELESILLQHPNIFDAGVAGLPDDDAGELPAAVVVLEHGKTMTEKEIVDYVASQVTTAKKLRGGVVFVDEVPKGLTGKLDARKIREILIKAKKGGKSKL

[10] = system: Wnt5a (protein binding on small-molecule microarray); experiment: small molecules binding Wnt5a protein – biophysical, small-molecule microarray, 635/667 nm fluorescence, primary screen (AID 1142); conditions: 635 nm fluorescence, higher = more signal;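 note: fluorescence read at 667 nm with signal to noise per printed feature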
[11] = ATP-based viability of Huh7 replicon cells – cell-based, CellTiter-Glo luminescence, basal, 48 h, cytotoxicity control for HCV replication inhibitor project, primary screen (AID 1143); conditions: higher = more signal, called active from +8 up or from −8 down;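 note: Huh7 hepatoma cells carrying a hepatitis C replication reporter with no stimulus; test concentration not given here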
[12] = Pseudomonas biofilm growth suppression – PAO1 strain, BacTiter-Glo luminescence, LB-PBS, primary screen (AID 1144); conditions: P. aeruginosa PAO1 biofilm, 12 h, higher = more signal
[13] = basal CRE-LacZ reporter activity in PC12 – cell-based, unstimulated, primary screen (AID 1145); conditions: no forskolin, luminescence, 4.5 h, higher = more signal, called active from +8 up or from −8 down
[14] = forskolin-driven CRE-LacZ activity in PC12 – cell-based, CRE-LacZ reporter, forskolin-stimulated, primary screen (AID 1146); conditions: luminescence, 4.5 h, higher = more signal, called active from +8 up or from −8 down;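 note: PC12 cells with 6xCRE LacZ reporter stimulated by forskolin 10 µM; beta-galactosidase reporter signal reflecting CREB driven transcription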
[15] = molecular target: Streptavidin (Streptomyces avidinii) (UniProt P22629); experiment: compounds binding control protein streptavidin – biophysical, small-molecule microarray, 635/667 nm fluorescence, artefact control for SMM compound annotation, primary screen (AID 1147); conditions: higher = more signal;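 note: signal reflects streptavidin binding to arrayed compounds as a control protein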
Streptavidin (Streptomyces avidinii), sequence (P22629 whole entry, looked up): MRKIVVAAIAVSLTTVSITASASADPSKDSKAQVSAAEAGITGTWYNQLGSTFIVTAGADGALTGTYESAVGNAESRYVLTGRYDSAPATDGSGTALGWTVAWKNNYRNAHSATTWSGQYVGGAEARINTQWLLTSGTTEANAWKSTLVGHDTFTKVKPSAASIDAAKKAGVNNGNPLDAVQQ

[16] = probe aInhba binding on compound microarray – biochemical, small-molecule microarray, 635/667 nm fluorescence, primary screen (AID 1148); conditions: higher = more signal;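 note: score merges 667nm spot fluorescence with signal-to-noise for antibody binding to printed compounds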
Torsin-1A (Homo sapiens) [17] = molecular target: Torsin-1A (Homo sapiens) (UniProt O14656); experiment: TOR1A wild-type binding on microarray – cell lysate, small-molecule microarray, lysate, 635/667 nm, primary screen (AID 1149); conditions: COS7 hTOR1A-WT lysate, 635 nm fluorescence, higher = more signal
Torsin-1A (Homo sapiens), sequence (O14656 whole entry, looked up): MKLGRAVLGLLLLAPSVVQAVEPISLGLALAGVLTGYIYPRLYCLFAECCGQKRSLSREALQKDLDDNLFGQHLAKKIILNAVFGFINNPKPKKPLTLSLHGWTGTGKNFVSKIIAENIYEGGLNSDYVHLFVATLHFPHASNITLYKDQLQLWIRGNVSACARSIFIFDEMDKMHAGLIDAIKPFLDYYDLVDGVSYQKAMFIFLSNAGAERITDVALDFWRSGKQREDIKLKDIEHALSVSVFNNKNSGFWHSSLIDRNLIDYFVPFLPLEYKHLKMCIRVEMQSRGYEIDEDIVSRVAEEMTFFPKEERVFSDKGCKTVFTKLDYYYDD

Torsin-1A (Homo sapiens) [18] = molecular target: Torsin-1A (Homo sapiens) (UniProt O14656); experiment: torsin A mutant lysate binding on microarrays – cell lysate, small-molecule microarray, COS7 lysate, 635/667 nm fluorescence, primary screen (AID 1150); conditions: COS7 hTOR1A mutant lysate, 635 nm fluorescence, higher = more signal;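 note: score pools 667 nm emission and signal to noise measuring lysate protein binding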
[19] = system: Sonic hedgehog protein (Shh); experiment: Sonic hedgehog microarray binding compounds – biochemical, small-molecule microarray, 635/667 nm fluorescence, primary screen (AID 1151); conditions: 635 nm fluorescence, higher = more signal;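 note: Shh protein binding to compounds spotted on small-molecule microarray slides; score combines spot fluorescence intensity with signal-to-noise across triplicate slides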

SMILES	composite z-score [1]	composite z-score [2]	composite z-score [3]	composite z-score [4]	composite z-score [5]	composite z-score [6]	z-score [7]	composite z-score (Lefty1)	composite z-score [8]	z-score [9]	composite z-score [10]	z-score [11]	z-score [12]	z-score [13]	z-score [14]	composite z-score [15]	composite z-score [16]	composite z-score (Torsin-1A (Homo sapiens) [17])	composite z-score (Torsin-1A (Homo sapiens) [18])	composite z-score [19]
COC(=O)[C@@]1(Cc2ccc(OC)cc2)[C@@H]2C(=CC(=O)[C@H]2CC(=O)C(=O)N(C)C)CN1C(=O)c1ccccc1	0.318	1.23	0.242	0.833	0.433	-0.139	0.437	-0.973	0.521	2.12 (inactive)	0.956	-3.7 (inactive)	-0.946 (inactive)	0.0109 (inactive)	0.0777 (inactive)	1.23	1.04	0.0826	0.387	-0.671
CC(C)(C)OC(=O)CC[C@]1(C(=O)NCc2ccccc2)N=C(c2ccc(OCCCO)cc2)O[C@H]1c1ccccc1CN=[N+]=[N-]	2	1.23	-0.221	0.985	1.48	1.75	2.45	1.33	0.571	-2.11 (inactive)	1.3	-3.05 (inactive)	-0.368 (inactive)	0.344 (inactive)	-0.156 (inactive)	1.2	0.138	0.245	0.895	1.36
COc1ccc([Si](C)(C)[C@@H]2[C@@H](CCn3cc([C@H](O)c4ccccc4)nn3)O[C@]3(C(=O)N(Cc4ccc(N5CCC5=O)cc4)c4ccccc43)[C@H]2C)cc1	0.174	-0.304	-0.0467	-0.926	1.31	0.749	1.87	1.05	0.118	-0.325 (inactive)	0.512	-2.65 (inactive)	-1.38 (inactive)	1.03 (inactive)	0.355 (inactive)	-0.105	-0.184	2.13	0.269	2.02
